These results are taken from the supplement of paper PMC4840960.

The test system of the experiment is E18 rat cortical neuron-glia co-culture. The experiment is described as follows: myelination (MBP fiber length per Olig2+ nucleus), % of 1 µM DAPT response (DMSO = 0) (% of DAPT); higher = more myelination, active = 50 or more. Conditions: 1 µM; treatment time: 8 days (DIV5-DIV13). In a few lines:
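Four 10X fields in each of duplicate wells were analysed after cultures were fixed in 4 % paraformaldehyde and immunostained for MBP and Olig2, with DAPI as the nuclear counterstain. The cultures were papain-dissociated primary E18 rat cortical co-cultures at 20,000 cells/well on poly-d-lysine/laminin 96-well plates, dosed with library compounds at 1 or 5 µM in myelination medium from DIV5 to DIV13. The myelination readout was continuous straight MBP fiber length per Olig2+ nucleus, with 0.1 % DMSO set to 0 and a 1 µM positive control set to 100.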
In the case of `CCn1cc(C(=O)O)c(=O)c2ccc(C)nc21` [Nalidixic Acid], the myelination was -2.25 (inactive).

`C[C@H]1c2cccc(O)c2C(=O)C2=C(O)[C@]3(O)C(=O)C(C(N)=O)=C(O)[C@@H](N(C)C)[C@@H]3[C@@H](O)[C@@H]21` [Doxycycline]: the myelination was -18.2 (inactive).

For `CCOC(=O)N1CCC(=C2c3ccc(Cl)cc3CCc3cccnc32)CC1` [Loratadine], the myelination is -5.25 (inactive).

`CCC1=C[C@@H]2CN(C1)Cc1c([nH]c3ccccc13)[C@@](C(=O)OC)(c1cc3c(cc1OC)N(C)[C@H]1[C@@](O)(C(=O)OC)[C@H](OC(C)=O)[C@]4(CC)C=CCN5CC[C@]31[C@@H]54)C2` [Vinorelbine]: the myelination was -6.45 (inactive).

Take `O=C(O[C@@H]1Cc2c(O)cc(O)cc2O[C@@H]1c1cc(O)c(O)c(O)c1)c1cc(O)c(O)c(O)c1` [Epigallocatechin gallate]: the myelination is -23.8 (inactive).

As for `Cc1onc(-c2ccccc2)c1C(=O)N[C@@H]1C(=O)N2[C@@H]1SC(C)(C)[C@@H]2C(=O)O` [Oxacillin], the myelination was -4.75 (inactive).

For `CN1CCC[C@H]1c1cccnc1` [Nicotine], the myelination was -10.1 (inactive).

`C=C1/C(=C\C=C2/CCC[C@]3(C)[C@@H]([C@H](C)CCCC(C)(C)O)CC[C@@H]23)C[C@@H](O)C[C@@H]1O` [Calcitriol]: the myelination is -11.1 (inactive).

As for `O=C(c1ccc(OCCN2CCCCC2)cc1)c1c(-c2ccc(O)cc2)sc2cc(O)ccc12` [Raloxifene], the myelination was -12.3 (inactive).

As for `C[C@@H]1O[C@@H](OC[C@H]2O[C@@H](Oc3c(-c4ccc(O)c(O)c4)oc4cc(O)cc(O)c4c3=O)[C@H](O)[C@@H](O)[C@@H]2O)[C@H](O)[C@H](O)[C@H]1O` [Rutin], the myelination is -12 (inactive).

For `OCc1cccnc1` [Nicotinyl Alcohol], the myelination is -10.3 (inactive).

`CC(C)(C)NCC(O)COc1cccc2c1CC(O)C(O)C2` (centres undefined) [Nadolol]: the myelination was -13.9 (inactive).

On to `Cc1c(OCC(F)(F)F)ccnc1C[S+]([O-])c1nc2ccccc2[nH]1` (centres undefined) [Lansoprazole], for which the myelination was -17.3 (inactive).

`CCCSc1ccc2[nH]c(NC(=O)OC)nc2c1` [Albendazole] registered a myelination of 112.

Turning to `Cc1nc2n(c(=O)c1CCN1CCC(c3noc4cc(F)ccc34)CC1)CCCC2` [Risperidone], the myelination is -7.71 (inactive).

As for `C#C[C@]1(OC(C)=O)CC[C@H]2[C@@H]3CCC4=CC(=O)CC[C@@H]4[C@H]3CC[C@@]21C` [Norethisterone acetate], the myelination is -8.44 (inactive).

Take `CC(C)Oc1ccc2c(=O)c(-c3ccccc3)coc2c1` [Ipriflavone]: the myelination was -8.04 (inactive).

Regarding `Cc1[nH]cnc1CN1CCc2c(c3ccccc3n2C)C1=O` [Alosetron], the myelination is -18.2 (inactive).

Consider `NC[C@H](O)c1ccc(O)c(O)c1` [Norepinephrine], for which the myelination is -41.6 (inactive).

As for `CCOC(=O)OC(C)OC1=C(C(=O)Nc2ccccn2)N(C)S(=O)(=O)c2ccccc21` (centres undefined) [Ampiroxicam], the myelination was -15.1 (inactive).

As to `CCCCC(=O)N(Cc1ccc(-c2ccccc2-c2nnn[nH]2)cc1)[C@H](C(=O)O)C(C)C` [Valsartan], the myelination was -7.17 (inactive).

In the case of `CC1=C(C(=O)O)N2C(=O)[C@@H](NC(=O)[C@H](N)c3ccccc3)[C@H]2SC1` [Cephalexin], the myelination is -2.86 (inactive).

As to `O=c1[nH]cnc2c1ncn2[C@H]1CC[C@@H](CO)O1` [2',3'-Dideoxyinosine], the myelination was -2.19 (inactive).

`CC(C)NCC(O)c1ccc(NS(C)(=O)=O)cc1` (centres undefined) [Sotalol]: the myelination was -33.5 (inactive).

Turning to `Nc1nc(N)c2nc(-c3ccccc3)c(N)nc2n1` [Triamterene], the myelination was determined as 68.5.

With `OCc1cc(C(O)CNCCCCCCOCCCCc2ccccc2)ccc1O` (centres undefined) [Salmeterol], the myelination is -29.9 (inactive).

With `COc1cc(C[C@@H](CO)[C@H](CO)Cc2ccc(O)c(OC)c2)ccc1O` [Secoisolariciresinol], the myelination is -4.03 (inactive).

Regarding `C#C[C@]1(O)CC[C@H]2[C@@H]3CCC4=CC(=O)CC[C@@H]4[C@H]3CC[C@@]21C` [Norethindrone], the myelination is -8.89 (inactive).

As to `C[C@](N)(Cc1ccc(O)c(O)c1)C(=O)O` [Methyldopa], the myelination is 22.3 (inactive).

Consider `O=C1CC[C@@H](C(=O)N2CSC[C@H]2C(=O)O)N1` [Pidotimod], for which the myelination was -7.34 (inactive).

Consider `COCCCC/C(=N\OCCN)c1ccc(C(F)(F)F)cc1` [Fluvoxamine], for which the myelination was -0.231 (inactive).

For `CN1CCC(=C2c3ccccc3C=Cc3ccccc32)CC1` [Cyproheptadine], the myelination was -14.7 (inactive).

For the molecule `CNNCc1ccc(C(=O)NC(C)C)cc1` [Procarbazine], the myelination is -6.44 (inactive).

As to `CN(C)CCC=C1c2ccccc2CCc2ccccc21` [Amitriptyline], the myelination is -0.648 (inactive).

Take `C[C@]12C[C@H](O)[C@H]3[C@@H](CCC4=CC(=O)CC[C@@]43C)[C@@H]1CC[C@@H]2C(=O)CO` [Corticosterone]: the myelination was -7.15 (inactive).

As for `CN1C(=O)CC[C@H]1c1cccnc1` [Cotinine], the myelination was -30.3 (inactive).

Take `CN(C)c1nc(N(C)C)nc(N(C)C)n1` [Altretamine]: the myelination was -3.29 (inactive).

Regarding `S=c1[nH]cnc2nc[nH]c12` [Mercaptopurine], the myelination is -32.7 (inactive).

As for `Cc1ncc([N+](=O)[O-])n1CC(C)O` (centres undefined) [Secnidazole], the myelination is -31.6 (inactive).
